Results filed as inconclusive are left out. Activity calls are given as the source filed them. Calls follow the shape of the dose curve; as a rule, active = well fitted inhibition curve with a large enough effect; inconclusive = small, poorly fitted or top-dose-only effect; inactive = flat fitted curve, though single readings scatter.

What all share (test): qHTS profiling for inhibitors of Plasmodium falciparum proliferation (AID 504749); also: nearly all actives have a fitted effect of over 60% in size
Common to all, as to details: P. falciparum in erythrocytes, SYBR Green DNA, 72 h; series mostly up to 28.7 µM

The subject of assay [1] is GB4. In outline:
(§1)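 P. falciparum-infected erythrocytes (0.3% parasitemia, 2.5% hematocrit) incubated with compound 72 h at 37 C, 5% CO2. Parasite DNA detected by SYBR Green after lysis, overnight at room temperature; normalised to 0.29 uM artemisinin and DMSO.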

The test system of assay [2] is HB3. In outline: as §1
Assay [3] deals with ICS. In outline: as §1
Assay [4] relates to JCK. In outline: as §1
Assay [5] deals with N140. In outline: as §1
The test system of assay [6] is P93_24. The method, boiled down:
as §1

Assay [7] relates to P94_40. The method, boiled down: as §1
The test system of assay [8] is PAD. The method, boiled down:
as §1

The test system of assay [9] is PC15. In outline: as §1
In assay [10] the test system is PC26. In outline:
as §1
Potency is read from the fitted curve at half-maximal effect.

For the molecule `CC(=O)CCCCn1c(=O)c2c(ncn2C)n(C)c1=O`, the Potency entry in assay [1], in assay [2], in assay [3], in assay [5], in assay [7] and in assay [10] was “inactive” each time. In addition, the molecule was classed as inactive in assay [4], in assay [6], in assay [8] and in [9].

In the case of `CCN(CC)CCOC(=O)c1ccc(N)cc1`, the Potency entry in [1], in [2], in assay [3], in assay [5], in assay [7] and in [10] was “inactive” throughout. Moreover, the outcome in assay [4], in [6], in assay [8] and in assay [9] was inactive.

As for `CCN1CCC[C@H]1CNC(=O)c1cc(S(N)(=O)=O)ccc1OC`, the Potency result in [1], in [2], in assay [3], in [5], in assay [7] and in [10] was “inactive” throughout. Besides, the call in assay [4], in assay [6], in assay [8] and in assay [9] was inactive.

In the case of `C[N+](C)(C)CCCCCC[N+](C)(C)C`, the Potency result in assay [1], in assay [2], in assay [3], in assay [5], in [7] and in [10] was “inactive” throughout. Besides, the molecule was classed as inactive in [4], in assay [6], in [8] and in [9].

In the case of `COc1ccc(Cc2nccc3cc(OC)c(OC)cc23)cc1OC`, the Potency entry in [1], in [2], in [3], in [5] and in assay [7] was “inactive” throughout. For the same molecule, the outcome in assay [4], in assay [8] and in assay [9] was inactive.

Consider `CC1(C)O[C@H]2C[C@@H]3[C@H]4CCC5=CC(=O)C=C[C@]5(C)[C@@]4(F)[C@@H](O)C[C@]3(C)[C@]2(C(=O)CO)O1`, for which the Potency entry in assay [1], in [2], in assay [5] and in [10] was “inactive” in each case. Also, the molecule was classed as inactive in assay [4], in [6] and in [9].

`O=C(NCCN1CCOCC1)c1ccc(Cl)cc1`: the Potency entry in assay [1], in assay [2], in assay [3], in [5], in [7] and in assay [10] was “inactive” each time. Further, the molecule was called inactive in assay [4], in [6], in [8] and in assay [9].

On to `O=C1NCC2(CCN(CCc3ccccc3)CC2)O1`, for which the Potency entry in assay [1], in [2], in assay [3], in assay [5], in assay [7] and in [10] was “inactive” in each case. The call in [4], in assay [6], in assay [8] and in [9] was inactive.

For `C[C@@H](O)[C@H]1C(=O)N2C(C(=O)O)=C(S[C@@H]3CN[C@H](C(=O)N(C)C)C3)[C@H](C)[C@H]12`, the Potency entry in assay [1], in [2], in assay [3], in assay [5], in [7] and in assay [10] was “inactive” in each case. Also, the result in [4], in assay [6], in [8] and in assay [9] was inactive.

As to `CCN(CC)C(=O)c1ccc(O)c(OC)c1`, the Potency result in assay [1], in assay [2], in assay [3], in assay [5], in assay [7] and in [10] was “inactive” each time. Also, the outcome in [4], in assay [6], in assay [8] and in [9] was inactive.

Take `Cc1cccc(C)c1OCC(C)N` (stereo not given): the Potency in [1] was 13.5 µM (active). The Potency entry in [2], in assay [3] and in assay [10] was “inactive” throughout. Besides, the molecule was classed as inactive in assay [4], in [8] and in assay [9].

With `CCOC(=O)O[C@]1(C(=O)OCCl)CC[C@@H]2[C@H]3CCC4=CC(=O)C=C[C@]4(C)[C@@H]3[C@@H](O)C[C@@]21C`, the Potency entry in assay [1], in assay [2], in assay [3], in assay [5], in assay [7] and in assay [10] was “inactive” in each case. Further, the molecule was classed as inactive in assay [4], in [6], in [8] and in assay [9].

Turning to `O=C1Nc2ccc(Cl)cc2C(C#CC2CC2)(C(F)(F)F)O1` (stereo not given), the Potency result in assay [2], in [5] and in assay [7] was “inactive” each time. In addition, the call in assay [4] was inactive.

As for `O=c1[nH]cnc2c1ncn2[C@H]1CC[C@@H](CO)O1`, the Potency in assay [3] was 10 µM (active). The outcome in [4], in [8] and in [9] was inactive. The Potency result in assay [5], in assay [7] and in assay [10] was “inactive” in each case.

As to `NCCS`, the Potency result in assay [1], in assay [2], in assay [3], in assay [5], in assay [7] and in assay [10] was “inactive” each time. The molecule was called inactive in assay [4], in assay [6], in assay [8] and in [9].

Consider `O=C(O)c1c(Cl)c(Cl)c(Cl)c(Cl)c1-c1c2cc(I)c(=O)c(I)c-2oc2c(I)c(O)c(I)cc12`, for which the Potency result in assay [1], in assay [2], in assay [3], in assay [5], in assay [7] and in assay [10] was “inactive” throughout. For the same molecule, the molecule was called inactive in [4], in assay [6], in assay [8] and in [9].

In the case of `CC1=C(/C=C/C(C)=C/C=C/C(C)=C/C(=O)Nc2ccc(O)cc2)C(C)(C)CCC1`, the Potency in assay [1] is 10.7 µM (active); in assay [2], 11.2 µM (active); in assay [3] it was 11.2 µM (active); in [5], 10 µM (active); in assay [7], 11.2 µM (active); in assay [10] it was 12 µM (active).

With `Clc1ccc(Cn2c(CN3CCCC3)nc3ccccc32)cc1`, the Potency result in [2], in [5] and in [7] was “inactive” throughout. Moreover, the call in assay [4], in assay [8] and in assay [9] was inactive.

Turning to `CC/C(=C(\c1ccccc1)c1ccc(OCCN(C)C)cc1)c1ccccc1`, the Potency in assay [1] was 10.7 µM (active); in [3], 12.6 µM (active). The Potency entry in assay [2] was “inactive”. Moreover, the result in [4] and in assay [8] was inactive.

On to `O=C1NC(=O)C(c2ccccc2)(c2ccccc2)N1`, for which the Potency result in assay [1], in assay [2], in assay [3], in [5], in [7] and in assay [10] was “inactive” in each case. Further, the call in [4], in assay [6], in assay [8] and in assay [9] was inactive.

With `CN(C)CCC(c1ccccc1)c1ccccn1` (stereo not given), the Potency in assay [1] was 7.57 µM (active). In addition, the Potency entry in [2], in assay [3] and in [5] was “inactive” in each case. The outcome in assay [4], in [6], in [8] and in [9] was inactive.

In the case of `CCCNC(=O)NS(=O)(=O)c1ccc(Cl)cc1`, the Potency entry in assay [1], in [2], in [3], in assay [5], in assay [7] and in assay [10] was “inactive” in each case. The call in [4], in assay [6], in assay [8] and in assay [9] was inactive.

On to `CCCCC1C(=O)N(c2ccccc2)N(c2ccccc2)C1=O`, for which the Potency in assay [1] is 12 µM (active); in assay [3] it was 11.2 µM (active). Further, the Potency entry in assay [2] was “inactive”. Moreover, the outcome in assay [4] and in assay [9] was inactive.

Regarding `CC(=O)c1ccc(S(=O)(=O)NC(=O)NC2CCCCC2)cc1`, the Potency result in assay [1], in assay [2], in assay [3], in assay [5], in assay [7] and in [10] was “inactive” throughout. Besides, the molecule was classed as inactive in assay [4], in assay [6], in assay [8] and in [9].

For `CCN(CC)CCNC(=O)c1ccc(N)cc1`, the Potency result in assay [1], in assay [2], in assay [3], in assay [5], in assay [7] and in assay [10] was “inactive” each time. For the same molecule, the molecule was called inactive in assay [4], in assay [6], in assay [8] and in assay [9].

As to `COCCCCC(=NOCCN)c1ccc(C(F)(F)F)cc1`, the Potency in assay [1] was 5.36 µM (active); in assay [10] it was 6.75 µM (active).

With `COc1ccccc1N1CCN(CCCNc2cc(=O)n(C)c(=O)n2C)CC1`, the Potency result in assay [1], in assay [2], in assay [3], in [5], in [7] and in [10] was “inactive” in each case. For the same molecule, the molecule was classed as inactive in assay [4], in assay [6], in [8] and in [9].

`NC(N)=Nc1nc(CSCC/C(N)=N/S(N)(=O)=O)cs1`: the Potency result in assay [1], in assay [2], in assay [3], in assay [5], in [7] and in [10] was “inactive” throughout. Further, the molecule was classed as inactive in [4], in [6], in [8] and in [9].

As for `CC(=O)N[C@@H](CS)C(=O)O`, the Potency entry in assay [1], in assay [2], in assay [3], in [5], in assay [7] and in [10] was “inactive” each time. The outcome in assay [4], in assay [6], in assay [8] and in [9] was inactive.

As for `O=C(O)c1cc(-c2ccccc2)nc2ccccc12`, the Potency result in assay [1], in [2], in assay [3], in [5], in assay [7] and in [10] was “inactive” each time. Also, the molecule was called inactive in assay [4], in assay [6], in assay [8] and in [9].

For `Cc1cnc(C(=O)O)c[n+]1[O-]`, the Potency entry in assay [1], in assay [2], in assay [3], in [5], in assay [7] and in assay [10] was “inactive” each time. The result in assay [4], in assay [6], in assay [8] and in [9] was inactive.

Take `CC(=O)O[C@]1(C(C)=O)CC[C@H]2[C@@H]3C=C(Cl)C4=CC(=O)[C@@H]5C[C@@H]5[C@]4(C)[C@H]3CC[C@@]21C`: the Potency result in assay [2] and in assay [5] was “inactive” throughout. Further, the Potency in [3] was 12.6 µM (active). Further, the outcome in [4] and in [9] was inactive.

In the case of `O=C(O)Cc1cccc2ccccc12`, the Potency result in assay [1], in [2], in [3], in assay [5], in [7] and in [10] was “inactive” each time. Further, the outcome in assay [4], in assay [6], in [8] and in assay [9] was inactive.

As for `CCCCCN(C)CCC(O)(P(=O)(O)O)P(=O)(O)O`, the Potency result in assay [1], in [2], in assay [3], in assay [5], in assay [7] and in assay [10] was “inactive” each time. Moreover, the molecule was called inactive in assay [4], in assay [6], in assay [8] and in assay [9].

The values are drawn from PubChem BioAssay (NCATS).
